Source: PubChem
Only a selection was taken, and hits are over-represented in it overall.
Pf Dd2 inh = inhibitors of Plasmodium falciparum Dd2 growth | P. falciparum Dd2 growth, SYBR Green, 72 h | Potency, µM (doses to about 28.9 µM), for inactives: at the top dose activity, negative = inhibition, usual class: inhibitors | 120,000 tested, 4.3% active | AID 1347417; active means well fitted inhibition curve with a large enough effect;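 further: plate controls were DMSO vehicle for no effect and reference drug for full effect; nearly all actives have a fitted effect of over 65% in size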
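Readout: SYBR Green fluorescence, 485 nm excitation, 535 nm emission, after ~16 h lysis at 37C. Before that, Dd2-infected red cells (2.5% hematocrit) grew 72 h with compound, 29 uM top final concentration.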
* marks the source's active call; other numbers are inactive results; [ ] = remark or other dose. Potency means the concentration at half of the fitted maximal effect.

For CC(C)(C)C1CCc2c(sc(NC(=O)c3cc(-c4ccc(F)cc4)on3)c2C#N)C1 (stereo not given) the results were Pf Dd2 inh 32.7%.
For Cc1cccc(C(=O)N2C(C(=O)NCc3ccco3)COC23CCN(C(=O)CC(C)(C)C)CC3)c1 (stereo not given) the results were Pf Dd2 inh inactive.
Screening CN1c2cc(C(=O)NCc3cccs3)ccc2C(=O)N2CCCC21 (stereo not given) returned Pf Dd2 inh inactive.
Screening Cc1oc2ccn(Cc3cccc(F)c3)c(=O)c2c1C(=O)NCc1ccccc1 returned Pf Dd2 inh inactive.
COC(=O)c1ccc2nc(C[C@@H]3C[C@@H](C(C)C)[C@H](CN(C)C)C=C3C)[nH]c2c1 was read as Pf Dd2 inh 12.6µM*.
For NC(=O)NCCN1CCCC(N2CCN(Cc3ccc4c(c3)OCO4)CC2)C1 (stereo not given) the results were Pf Dd2 inh 8.8%.
`COc1cc(=O)n2c(c1C(=O)Nc1ccccc1F)CCCC2` gave Pf Dd2 inh 35.5%.
COC1CCC12CCN(C(=O)c1ccc3cc[nH]c3c1)CC2 (stereo not given) was read as Pf Dd2 inh -18.5%.
`Cc1cn2nc(C(=O)N3CCC(NC(=O)Cc4ccc(Cl)cc4)CC3)cc2c(=O)[nH]1` gave Pf Dd2 inh 2.51µM*.
Cc1c(CNCCCc2ccccc2)c(C(=O)O)c(C)n1Cc1ccc(Cl)cc1 was read as Pf Dd2 inh 8.91µM*.
COc1ccc(C(=O)NCCn2cccc2-c2nc(-c3ccccc3)no2)cc1 was read as Pf Dd2 inh inactive.
Screening Cc1cc(C)cc(N2C(=O)CSC23C(=O)N(CC(N)=O)c2ccccc23)c1 (stereo not given) returned Pf Dd2 inh -13.0%.
`CCOc1ccc(C(=O)c2cn(CC(=O)Nc3ccc4c(c3)OCCO4)c3ccc(OC)cc3c2=O)cc1` gave Pf Dd2 inh -21.9%.
`CCN1c2cc(C(=O)Nc3cccc(C)c3)ccc2C(=O)N2CCCCCC21` (stereo not given) gave Pf Dd2 inh -15.0%.
`COCCn1c(=O)n([C@H]2CCCN(C(=O)c3cc(F)ccc3F)C2)c2ncccc21` gave Pf Dd2 inh 4.4%.
Screening COc1ccc(C(=O)CN2C(=O)N(c3cc(C)ccc3C)S(=O)(=O)c3ccccc32)cc1 returned Pf Dd2 inh inactive.
Screening Cc1ccc2nc(N3CCN(C(=O)C4CC4)CC3)sc2c1 returned Pf Dd2 inh 33.2%.
COCCc1nncn1C1CCN(C(=O)c2ccc(C)cc2)CC1 was read as Pf Dd2 inh -18.8%.
COc1ccc(C(=O)N[C@@H]2C=C[C@@H](c3c(C)nn(-c4ccccc4)c3C)C2)cc1 was read as Pf Dd2 inh -23.6%[44.1 µM].
CCC(=O)N1CCc2cc(Br)cc(S(=O)(=O)CCC(=O)Nc3ccc(CC)cc3)c21 was read as Pf Dd2 inh -4.9%.
O=C(NCc1cccnc1)C1CCC(=O)N(CCCN2CCCC2=O)C1 (stereo not given) was read as Pf Dd2 inh -1.4%.
`COc1cccc(N2C(=O)NC(=NC3CCCCC3)C23CCCN(CCC(C)C)C3)c1` (stereo not given) gave Pf Dd2 inh 11.2µM*.
CCOC(=O)c1ccc(NC(=O)CC2Nc3cc(C)c(C)cc3NC2=O)cc1 (stereo not given) was read as Pf Dd2 inh 3.98µM*.
O=C(N[C@H]1[C@H]2CCO[C@H]2[C@@H]1N1CCCCC1)c1ccccc1-c1nn[nH]n1 was read as Pf Dd2 inh -6.5%.
`CC1(c2ccccc2)N(Cc2ccccc2)C(=O)OC12CCN(C(=O)c1cccc(O)c1)CC2` (stereo not given) gave Pf Dd2 inh -0.8%.
Screening CNC(=O)C1CCN(C(=O)c2ccc(-c3ncc4cnc(-c5ccccc5)cn34)cc2)CC1 returned Pf Dd2 inh inactive.
Screening CCOc1ccccc1C(=O)N1CCN(Cc2ccc(=O)n(C)c2)CC1 returned Pf Dd2 inh -20.2%.
For O=C(NC[C@H]1OC[C@@H](NCc2ccccn2)[C@@H]1O)c1ccccc1 the results were Pf Dd2 inh -20.4%[44.1 µM].
Screening CC(C)CCC(=O)N1CC(c2nnc(-c3ccncc3)o2)C2(CCOCC2)C1 (stereo not given) returned Pf Dd2 inh inactive.
Screening NC(=O)c1ccc(NC(=O)Cn2nc3c(cc2=O)CCCC3)cc1 returned Pf Dd2 inh -4.7%.
For CCCn1nccc1C(=O)N1CCCC(CCc2cccc(C(F)(F)F)c2)C1 (stereo not given) the results were Pf Dd2 inh inactive.
Screening CN(C)C(=O)c1ccc(-c2nnc3ccc(NC(=O)C4CCC4)cn23)cc1 returned Pf Dd2 inh 3.98µM*.
`Cc1ccc(/C=C/c2onc(C)c2S(=O)(=O)N2CCC(C(=O)Nc3cc(C)ccc3C)CC2)cc1` gave Pf Dd2 inh 11.4%.
For CCn1cc(S(=O)(=O)N2CCCCCCNC(=O)[C@@H]3CCCC[C@@H]32)cn1 the results were Pf Dd2 inh 7.9%.
For Cc1cc(Cl)ccc1NC(=O)N1C[C@@H](F)C[C@H]1C(=O)N1CCc2ccccc2C1 the results were Pf Dd2 inh -16.4%.
For COCCOC1CN(C2CCN(C(=O)Nc3ccccc3F)CC2)C12CCCCC2 (stereo not given) the results were Pf Dd2 inh inactive.
`CCC1Oc2ccc(NC(=O)c3cccc(OC)c3)cc2CN(Cc2ccccc2)C1=O` (stereo not given) gave Pf Dd2 inh inactive.
`Nc1c(C(=O)Nc2ccc(OC(F)(F)F)cc2)sc2nc3c(cc12)N1CCC3CC1` gave Pf Dd2 inh 11.2µM*.
Cc1c(C(=O)N2CCCCC2)c(S(=O)(=O)NCc2ccc(N(C)C)cc2)c(C)n1C was read as Pf Dd2 inh -17.0%.
